Measurements: paper PMC11062922 (Nature Chemical Biology, 2023)
Like-named read-outs stand apart in the source and are kept apart here.

Legend:
Set-up in all cases: species or system human, MV4-11 + K-562 + COLO205 + SK-N-BE2 + OVCAR-8
FLT3 = conditions: read-out: apparent Kd, n = 1
ILK = conditions: read-out: apparent Kd; compound concentrations: 100 nM and 1000 nM (sheet 'Samples'), CATDS: 0.155345852963269; n = 1
MAP2K1 = conditions: read-out: apparent Kd; compound concentrations: 100 nM and 1000 nM (sheet 'Samples'), CATDS: 0.15695729249265; n = 1
MYLK3 = conditions: read-out: apparent Kd, compound concentrations: 100 nM and 1000 nM (sheet 'Samples'), n = 1
TNIK = conditions: read-out: apparent Kd; compound concentrations: 100 nM and 1000 nM (sheet 'Samples'), CATDS: 0.18945964172461099; n = 1
FLT4 = conditions: read-out: apparent Kd; compound concentrations:100 nM and 1000 nM (sheet 'Samples'); n = 1
MAP3K11 = conditions: read-out: apparent Kd; compound concentrations:100 nM and 1000 nM (sheet 'Samples'); n = 1
PRKCA = conditions: read-out: apparent Kd; compound concentrations:100 nM and 1000 nM (sheet 'Samples'); n = 1
PRKCB = conditions: read-out: apparent Kd; compound concentrations:100 nM and 1000 nM (sheet 'Samples'); n = 1
RET = conditions: read-out: apparent Kd; compound concentrations:100 nM and 1000 nM (sheet 'Samples'); n = 1
STRADA = conditions: read-out: apparent Kd; compound concentrations:100 nM and 1000 nM (sheet 'Samples'); n = 1
GSK3A = conditions: read-out: apparent Kd; compound concentrations:100 nM and 1000 nM (sheet 'Samples'); n = 1
FN3KRP = conditions: read-out: apparent Kd, compound concentrations: 100 nM and 1000 nM (sheet 'Samples'), n = 1
MAPK10 = conditions: read-out: apparent Kd; compound concentrations: 100 nM and 1000 nM (sheet 'Samples'), CATDS: 0.114459990523153; n = 1
MAPK11 = conditions: read-out: apparent Kd; compound concentrations: 100 nM and 1000 nM (sheet 'Samples'), CATDS: 0.104421690058707; n = 1
MAPK14 = conditions: read-out: apparent Kd; compound concentrations: 100 nM and 1000 nM (sheet 'Samples'), CATDS: 0.43214609476913801; n = 1
MAPK9 = conditions: read-out: apparent Kd; compound concentrations: 100 nM and 1000 nM (sheet 'Samples'), CATDS: 0.13499142741698; n = 1
MAPKAPK2 = conditions: read-out: apparent Kd; compound concentrations: 100 nM and 1000 nM (sheet 'Samples'), CATDS: 0.49442009217898503; n = 1
PIP4K2C = conditions: read-out: apparent Kd; compound concentrations: 100 nM and 1000 nM (sheet 'Samples'), CATDS: 0.103791319343203; n = 1
GRK6 = conditions: read-out: apparent Kd; compound concentrations: 100 nM and 1000 nM (sheet 'Samples'), CATDS: 1; n = 1
GAK = conditions: read-out: apparent Kd; compound concentrations: 100 nM and 1000 nM (sheet 'Samples'), CATDS: 0.87402661457119502; n = 1
TTK = conditions: read-out: apparent Kd; compound concentrations: 100 nM and 1000 nM (sheet 'Samples'), CATDS: 0.35015598460163; n = 1
MAP3K1 = conditions: read-out: apparent Kd; compound concentrations:100 nM and 1000 nM (sheet 'Samples'); n = 1
MAP4K5 = conditions: read-out: apparent Kd; compound concentrations:100 nM and 1000 nM (sheet 'Samples'); n = 1
NUAK1 = conditions: read-out: apparent Kd; compound concentrations:100 nM and 1000 nM (sheet 'Samples'); n = 1
NUAK2 = conditions: read-out: apparent Kd; compound concentrations:100 nM and 1000 nM (sheet 'Samples'); n = 1
SLK = conditions: read-out: apparent Kd; compound concentrations:100 nM and 1000 nM (sheet 'Samples'); n = 1
STK10 = conditions: read-out: apparent Kd; compound concentrations:100 nM and 1000 nM (sheet 'Samples'); n = 1
FGFR1 = conditions: read-out: apparent Kd; compound concentrations:100 nM and 1000 nM (sheet 'Samples'); n = 1
PIK3C2A = conditions: read-out: apparent Kd; compound concentrations:100 nM and 1000 nM (sheet 'Samples'); n = 1
FRK = conditions: read-out: apparent Kd; compound concentrations: 100 nM and 1000 nM (sheet 'Samples'), CATDS: 0.28944129909261102; n = 1
HCK = conditions: read-out: apparent Kd; compound concentrations: 100 nM and 1000 nM (sheet 'Samples'), CATDS: 0.241643180155243; n = 1
LCK = conditions: read-out: apparent Kd; compound concentrations: 100 nM and 1000 nM (sheet 'Samples'), CATDS: 0.30139088079166299; n = 1
MAP2K5 = conditions: read-out: apparent Kd; compound concentrations: 100 nM and 1000 nM (sheet 'Samples'), CATDS: 0.19651058590933199; n = 1
GSK3B = conditions: read-out: apparent Kd; compound concentrations: 100 nM and 1000 nM (sheet 'Samples'), CATDS: 0.16764618066406201; n = 1
MAP2K2 = conditions: read-out: apparent Kd; compound concentrations:100 nM and 1000 nM (sheet 'Samples'); n = 1
RIOK2 = conditions: read-out: apparent Kd; compound concentrations:100 nM and 1000 nM (sheet 'Samples'); n = 1
TGFBR2 = conditions: read-out: apparent Kd; compound concentrations:100 nM and 1000 nM (sheet 'Samples'); n = 1
[1] = compound concentrations:100 nM and 1000 nM (sheet 'Samples')
[2] = compound concentrations: 100 nM and 1000 nM (sheet 'Samples'), CATDS: 1

SMILES: COc1cc[nH]c1/C=C1\C(=O)Nc2ccccc21 [RO0272159-000]
- potency estimated from few doses (FLT3; compound concentrations: 100 nM and 1000 nM (sheet 'Samples'), CATDS: 0.77308167829792795): 0.0551 µM
- potency estimated from few doses (ILK): 1.91 µM
- potency estimated from few doses (MAP2K1): 1.85 µM
- potency estimated from few doses (MYLK3; CATDS: 0.17793919150823601): 1.28 µM
- potency estimated from few doses (TNIK): 1.08 µM

SMILES: CN(C)C/C=C/C(=O)Nc1ccc(C(=O)Nc2cccc(Nc3ncc(Cl)c(-c4c[nH]c5ccccc45)n3)c2)cc1 [THZ1]
- potency estimated from few doses (FLT3; [1]): 1.31 µM
- potency estimated from few doses (FLT4): 0.904 µM
- potency estimated from few doses (MAP3K11): 0.743 µM
- potency estimated from few doses (PRKCA): 0.191 µM
- potency estimated from few doses (PRKCB): 0.727 µM
- potency estimated from few doses (RET): 0.921 µM
- potency estimated from few doses (STRADA): 2.37 µM

SMILES: O=C(Nc1n[nH]c2nc(-c3ccco3)c(Br)cc12)C1CCN(Cc2ccccc2)C1.O=C(O)[C@H](O)[C@@H](O)C(=O)O (centres unmarked) [SB-742034-AC]
- potency estimated from few doses (GSK3A): 0.41 µM

SMILES: Cl.Cn1c(=O)c(Oc2ccc(F)cc2F)cc2cnc(NC(C)(C)CO)nc21 [RO3305411-001]
- potency estimated from few doses (FN3KRP; CATDS: 0.10743943329960801): 1.39 µM
- potency estimated from few doses (MAPK10): 1.1 µM
- potency estimated from few doses (MAPK11): 1.55 µM
- potency estimated from few doses (MAPK14): 0.0216 µM
- potency estimated from few doses (MAPK9): 0.64 µM
- potency estimated from few doses (MAPKAPK2): 0.0168 µM
- potency estimated from few doses (PIP4K2C): 1.59 µM

SMILES: O=C1Nc2ccccc2/C1=C/Nc1ccc2[nH]c(=O)[nH]c2c1 [GW284408X]
- potency estimated from few doses (FLT3; compound concentrations: 100 nM and 1000 nM (sheet 'Samples'), CATDS: 0.54453262493036503): 0.348 µM
- potency estimated from few doses (MYLK3; CATDS: 0.46220060091739101): 0.485 µM

SMILES: c1ccc(-c2cnc3nccnn23)cc1 [AH20685XX]
- potency estimated from few doses (GRK6): 2.06 µM

SMILES: COc1cc(N2CCN(C(C)C)CC2)ccc1Nc1nc(Nc2cccc3ncccc23)c2cc[nH]c2n1 [GSK1511931A]
- potency estimated from few doses (GAK): 0.0839 µM
- potency estimated from few doses (TTK): 1.08 µM

SMILES: C[C@@H](Oc1cc(-n2cnc3cc(-c4cnn(C)c4)ccc32)sc1C(N)=O)c1ccccc1Cl [GSK580432A]
- potency estimated from few doses (FLT3; [1]): 1.3 µM
- potency estimated from few doses (FLT4): 1.61 µM
- potency estimated from few doses (MAP3K1): 0.129 µM
- potency estimated from few doses (MAP4K5): 1.04 µM
- potency estimated from few doses (NUAK1): 0.598 µM
- potency estimated from few doses (NUAK2): 0.525 µM
- potency estimated from few doses (SLK): 0.615 µM
- potency estimated from few doses (STK10): 0.16 µM

SMILES: Nc1ncnc2c1ncn2-c1ccc(Cl)cc1 [AH2635]
- potency estimated from few doses (FLT3; [2]): 1.61 µM

SMILES: COc1cc(OC)cc(-c2cc3cnc(N)nc3nc2NC(=O)NC(C)(C)C)c1 [PFE-PKIS_3]
- potency estimated from few doses (FGFR1): 0.0858 µM
- potency estimated from few doses (FLT4): 1.38 µM
- potency estimated from few doses (PIK3C2A): 2.38 µM

SMILES: CCS(=O)(=O)c1ccc(OC)c(Nc2ncc(-c3cccc(-c4ccccc4F)c3)o2)c1 [GW678313X]
- potency estimated from few doses (FLT4): 0.423 µM

SMILES: Cl.N#Cc1cccc(Nc2ncc(-c3ccccc3)o2)c1 [GW627834A]
- potency estimated from few doses (FLT3; [2]): 0.344 µM

SMILES: COc1cc2nccc(Nc3ccc(NC(=O)c4ccc(C)cc4)c(O)c3)c2cc1OC.Cl [GW440132A]
- potency estimated from few doses (FRK): 0.691 µM
- potency estimated from few doses (HCK): 0.986 µM
- potency estimated from few doses (LCK): 0.643 µM
- potency estimated from few doses (MAP2K5): 1.64 µM

SMILES: CC(C)c1ccc(Nc2nccc(-c3cnn4ncccc34)n2)cc1 [GW805758X]
- potency estimated from few doses (FLT3; [1]): 1.17 µM
- potency estimated from few doses (GSK3A): 0.888 µM
- potency estimated from few doses (GSK3B): 1.46 µM
- potency estimated from few doses (MAP2K2): 2.02 µM
- potency estimated from few doses (RIOK2): 1.7 µM
- potency estimated from few doses (TGFBR2): 2 µM

SMILES: Cn1nc(-c2ccc(NC(=O)Nc3ccc4ccccc4c3)c(F)c2)c2cnc(NCCN3CCOCC3)nc21.O=C(O)C(F)(F)F [SB-750250-M]
- potency estimated from few doses (FN3KRP; CATDS: 1): 1.8 µM
